# Test results published in the supplement of paper PMC8728848.
# This is one part of a sample in which the strongest signals are shown more often than they occur.
# Experiments:
# Experiment in all cases: glycan array binding signal (z-score within array); higher = stronger binding
# [1] = tested on: Man(a1-3)[Man(a1-6)]Man(a1-6)[Man(a1-2)Man(a1-3)]Man(b1-4)GlcNAc(b1-4)GlcNAc; conditions: glycan notation: IUPAC condensed, linker removed
# In short: (§1)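 Glycan array data were curated from 3228 arrays in the Consortium for Functional Glycomics database and kept only where the protein sequence was available. Glycan names were converted to IUPAC-condensed notation, and columns mapping to the same glycan were averaged. The binding signal is a within-array Z-score, averaged across arrays of the same protein sequence at different concentrations or buffers and across linkers. Negative Z-scores can be read as non-binding.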
# Man(b1-4)GlcNAc = conditions: glycan notation: IUPAC condensed, linker removed
# In short: as §1
# [2] = tested on: Neu5Ac(a2-3)Gal(b1-3)GalNAc(b1-3)Gal(b1-4)GlcNAc; conditions: glycan notation: IUPAC condensed, linker removed
# In short: as §1
# [3] = tested on: Man(a1-2)Man(a1-3)[Man(a1-2)Man(a1-6)]Man; conditions: glycan notation: IUPAC condensed, linker removed
# In short: as §1
# [4] = tested on: Man(a1-3)[Man(a1-6)]Man(a1-6)[Man(a1-3)]Man(b1-4)GlcNAc(b1-4)GlcNAc; conditions: glycan notation: IUPAC condensed, linker removed
# In short: as §1
# [5] = tested on: Neu5Ac(a2-3)Gal(b1-3)GalNAc6S; conditions: glycan notation: IUPAC condensed, linker removed
# In short: as §1
# [6] = tested on: Man(a1-2)Man(a1-6)[Man(a1-3)]Man(a1-6)[Man(a1-2)Man(a1-2)Man(a1-3)]Man; conditions: glycan notation: IUPAC condensed, linker removed
# In short: as §1
# [7] = tested on: Neu5Ac(a2-3)Gal(b1-3)GalNAc; conditions: glycan notation: IUPAC condensed, linker removed
# In short: as §1
# [8] = tested on: Man(a1-2)Man(a1-3)[Man(a1-6)]Man(a1-6)[Man(a1-2)Man(a1-3)]Man(b1-4)GlcNAc(b1-4)GlcNAc; conditions: glycan notation: IUPAC condensed, linker removed
# In short: as §1
# [9] = tested on: Man(a1-2)Man(a1-6)[Man(a1-3)]Man(a1-6)[Man(a1-2)Man(a1-2)Man(a1-3)]Man(b1-4)GlcNAc(b1-4)GlcNAc; conditions: glycan notation: IUPAC condensed, linker removed
# In short: as §1
# Man(a1-3)[Man(a1-6)]Man = conditions: glycan notation: IUPAC condensed, linker removed
# In short: as §1
# [10] = tested on: Neu5Ac(a2-3)Gal(b1-3)GalNAc(b1-4)[Neu5Ac(a2-3)]Gal(b1-4)Glc; conditions: glycan notation: IUPAC condensed, linker removed
# In short: as §1
# [11] = tested on: Neu5Ac(a2-3)Gal(b1-3)GalNAc(b1-4)[Neu5Ac(a2-8)Neu5Ac(a2-3)]Gal(b1-4)Glc; conditions: glycan notation: IUPAC condensed, linker removed
# In short: as §1
# [12] = tested on: Neu5Ac(a2-3)Gal(b1-3)GlcNAc(b1-2)Man(a1-3)[GlcNAc(b1-4)][Neu5Ac(a2-3)Gal(b1-3)GlcNAc(b1-2)Man(a1-6)]Man(b1-4)GlcNAc(b1-4)GlcNAc; conditions: glycan notation: IUPAC condensed, linker removed
# In short: as §1
# [13] = tested on: Man(a1-2)Man(a1-3)[Man(a1-2)Man(a1-6)]Man(a1-6)[Man(a1-3)[Man(a1-6)]Man(a1-6)]Man(b1-4)GlcNAc(b1-4)GlcNAc; conditions: glycan notation: IUPAC condensed, linker removed
# In short: as §1
# Man(a1-6)Man = conditions: glycan notation: IUPAC condensed, linker removed
# In short: as §1
# [14] = tested on: Man(a1-3)[Man(a1-6)]Man(a1-6)[Man(a1-3)]Man; conditions: glycan notation: IUPAC condensed, linker removed
# In short: as §1
# [15] = tested on: Man(a1-3)[Man(a1-6)]Man(b1-4)GlcNAc(b1-4)[Fuc(a1-6)]GlcNAc; conditions: glycan notation: IUPAC condensed, linker removed
# In short: as §1
# [16] = tested on: Neu5Ac(a2-3)Gal(b1-3)GlcNAc(b1-2)Man(a1-3)[Neu5Ac(a2-3)Gal(b1-3)GlcNAc(b1-2)Man(a1-6)]Man(b1-4)GlcNAc(b1-4)GlcNAc; conditions: glycan notation: IUPAC condensed, linker removed; mutation: R125K
# In short: as §1
# [17] = tested on: Neu5Ac(a2-3)Gal(b1-3)GalNAc(b1-3)Gal(a1-4)Gal(b1-4)Glc; conditions: glycan notation: IUPAC condensed, linker removed
# In short: as §1
# Chain of Neurocan (Homo sapiens), O14594 (O14594 other isoform, or with tags, fused parts or gaps): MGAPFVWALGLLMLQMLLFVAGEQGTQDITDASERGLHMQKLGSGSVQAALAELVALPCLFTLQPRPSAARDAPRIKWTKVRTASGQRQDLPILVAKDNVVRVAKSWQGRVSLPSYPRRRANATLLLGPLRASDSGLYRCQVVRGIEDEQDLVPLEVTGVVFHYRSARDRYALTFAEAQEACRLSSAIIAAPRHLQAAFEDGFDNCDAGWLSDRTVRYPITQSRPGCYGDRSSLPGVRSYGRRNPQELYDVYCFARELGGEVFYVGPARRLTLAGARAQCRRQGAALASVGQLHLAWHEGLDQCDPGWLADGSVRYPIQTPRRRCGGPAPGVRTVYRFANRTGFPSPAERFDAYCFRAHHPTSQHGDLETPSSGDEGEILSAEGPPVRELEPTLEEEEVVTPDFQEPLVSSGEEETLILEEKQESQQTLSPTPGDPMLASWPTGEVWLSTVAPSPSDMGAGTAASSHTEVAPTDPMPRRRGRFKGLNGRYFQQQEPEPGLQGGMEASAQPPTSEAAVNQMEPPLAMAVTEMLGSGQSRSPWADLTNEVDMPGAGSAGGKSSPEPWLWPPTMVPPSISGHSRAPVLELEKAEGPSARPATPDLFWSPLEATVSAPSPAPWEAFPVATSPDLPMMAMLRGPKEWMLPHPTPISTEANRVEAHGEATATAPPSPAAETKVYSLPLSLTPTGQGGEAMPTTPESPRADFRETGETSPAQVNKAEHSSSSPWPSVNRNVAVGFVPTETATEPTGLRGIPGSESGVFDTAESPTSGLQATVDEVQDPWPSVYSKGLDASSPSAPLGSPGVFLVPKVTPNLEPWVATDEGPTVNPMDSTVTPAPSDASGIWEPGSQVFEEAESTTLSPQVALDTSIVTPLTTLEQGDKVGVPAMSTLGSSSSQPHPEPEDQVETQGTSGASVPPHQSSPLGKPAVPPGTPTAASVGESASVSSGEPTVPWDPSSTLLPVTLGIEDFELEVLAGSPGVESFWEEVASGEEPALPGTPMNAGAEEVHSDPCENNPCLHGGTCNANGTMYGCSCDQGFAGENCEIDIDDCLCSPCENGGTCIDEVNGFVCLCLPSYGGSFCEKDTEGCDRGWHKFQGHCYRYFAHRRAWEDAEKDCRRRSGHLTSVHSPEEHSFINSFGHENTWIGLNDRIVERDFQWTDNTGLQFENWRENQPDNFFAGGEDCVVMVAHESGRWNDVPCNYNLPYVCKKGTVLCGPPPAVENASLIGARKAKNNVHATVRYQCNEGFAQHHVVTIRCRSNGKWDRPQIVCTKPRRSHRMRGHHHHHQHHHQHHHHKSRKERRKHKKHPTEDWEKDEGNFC
# Chain of Avaren (Actinomycete K97) (chain, as listed by the source): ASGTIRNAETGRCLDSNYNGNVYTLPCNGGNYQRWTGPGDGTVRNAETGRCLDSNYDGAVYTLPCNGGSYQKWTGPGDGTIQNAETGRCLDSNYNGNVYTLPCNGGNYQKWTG
# Chain of Aggrecan (Rattus norvegicus), NP_071526 (chain, as listed by the source): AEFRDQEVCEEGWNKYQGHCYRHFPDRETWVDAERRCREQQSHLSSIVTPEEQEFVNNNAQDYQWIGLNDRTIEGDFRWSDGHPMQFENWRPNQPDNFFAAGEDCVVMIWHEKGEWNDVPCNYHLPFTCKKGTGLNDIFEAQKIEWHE
# Chain of C3b (Homo sapiens), P01024 (P01024 23-667): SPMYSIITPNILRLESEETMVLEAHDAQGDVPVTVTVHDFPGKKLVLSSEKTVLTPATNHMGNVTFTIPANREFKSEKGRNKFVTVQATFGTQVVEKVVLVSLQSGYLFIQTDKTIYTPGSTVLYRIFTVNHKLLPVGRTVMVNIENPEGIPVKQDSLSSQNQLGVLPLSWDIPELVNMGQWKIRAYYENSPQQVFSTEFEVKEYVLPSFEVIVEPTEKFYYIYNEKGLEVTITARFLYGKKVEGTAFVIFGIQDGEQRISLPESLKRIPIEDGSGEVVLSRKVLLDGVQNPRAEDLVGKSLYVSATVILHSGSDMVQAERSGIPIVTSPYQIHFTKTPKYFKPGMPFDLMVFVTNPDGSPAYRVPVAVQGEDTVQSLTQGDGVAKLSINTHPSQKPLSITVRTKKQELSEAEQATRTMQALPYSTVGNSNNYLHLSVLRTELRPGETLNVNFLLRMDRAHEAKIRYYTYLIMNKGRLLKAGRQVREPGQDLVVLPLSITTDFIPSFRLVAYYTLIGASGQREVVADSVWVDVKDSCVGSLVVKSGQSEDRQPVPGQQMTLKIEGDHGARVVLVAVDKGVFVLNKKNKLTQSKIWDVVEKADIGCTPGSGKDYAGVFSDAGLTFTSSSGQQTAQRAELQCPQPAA
# Chain of wLAT-1A (Homo sapiens), Q01650 (Q01650 whole entry): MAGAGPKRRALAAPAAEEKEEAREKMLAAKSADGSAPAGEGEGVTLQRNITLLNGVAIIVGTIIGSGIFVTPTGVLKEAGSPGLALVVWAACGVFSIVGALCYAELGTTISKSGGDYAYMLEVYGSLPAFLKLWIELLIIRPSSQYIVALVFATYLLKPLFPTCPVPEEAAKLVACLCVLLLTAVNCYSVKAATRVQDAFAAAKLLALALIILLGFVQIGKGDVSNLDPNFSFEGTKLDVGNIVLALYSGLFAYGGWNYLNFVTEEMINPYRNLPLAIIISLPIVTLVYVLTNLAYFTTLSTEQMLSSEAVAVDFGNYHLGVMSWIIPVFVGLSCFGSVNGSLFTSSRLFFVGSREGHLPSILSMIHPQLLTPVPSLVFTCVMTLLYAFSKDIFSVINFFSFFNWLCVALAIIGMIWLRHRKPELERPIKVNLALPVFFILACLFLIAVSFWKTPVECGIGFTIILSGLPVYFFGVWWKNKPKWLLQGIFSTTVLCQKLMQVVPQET
# Chain of 6RG (Lolium perenne), B9U140 (B9U140 entry or part of it): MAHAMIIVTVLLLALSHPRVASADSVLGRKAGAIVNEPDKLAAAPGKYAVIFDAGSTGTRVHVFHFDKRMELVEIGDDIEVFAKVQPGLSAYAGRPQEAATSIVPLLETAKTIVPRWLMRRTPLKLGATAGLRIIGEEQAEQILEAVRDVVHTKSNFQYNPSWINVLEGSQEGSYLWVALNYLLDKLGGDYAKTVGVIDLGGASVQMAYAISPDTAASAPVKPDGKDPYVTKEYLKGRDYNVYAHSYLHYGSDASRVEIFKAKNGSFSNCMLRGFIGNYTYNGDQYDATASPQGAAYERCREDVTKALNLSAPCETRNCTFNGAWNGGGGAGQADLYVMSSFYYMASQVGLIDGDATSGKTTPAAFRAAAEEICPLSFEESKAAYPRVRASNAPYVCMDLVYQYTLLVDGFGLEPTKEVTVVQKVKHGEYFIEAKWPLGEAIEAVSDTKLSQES
# Chain of CHT (Homo sapiens) (chain, as listed by the source): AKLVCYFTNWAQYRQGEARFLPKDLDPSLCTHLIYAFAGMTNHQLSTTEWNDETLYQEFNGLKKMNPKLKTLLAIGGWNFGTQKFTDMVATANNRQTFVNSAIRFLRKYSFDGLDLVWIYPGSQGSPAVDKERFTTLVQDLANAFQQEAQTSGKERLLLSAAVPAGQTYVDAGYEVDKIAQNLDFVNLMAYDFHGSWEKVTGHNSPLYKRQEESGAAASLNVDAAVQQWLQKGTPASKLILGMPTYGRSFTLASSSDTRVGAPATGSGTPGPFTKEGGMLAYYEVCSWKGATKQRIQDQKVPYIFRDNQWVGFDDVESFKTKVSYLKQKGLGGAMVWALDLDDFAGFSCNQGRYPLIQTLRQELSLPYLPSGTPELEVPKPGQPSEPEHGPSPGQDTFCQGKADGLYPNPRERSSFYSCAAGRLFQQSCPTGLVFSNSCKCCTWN
# Chain of PILRb (Mus musculus), Q2YSF2 (Q2YSF2 entry or part of it): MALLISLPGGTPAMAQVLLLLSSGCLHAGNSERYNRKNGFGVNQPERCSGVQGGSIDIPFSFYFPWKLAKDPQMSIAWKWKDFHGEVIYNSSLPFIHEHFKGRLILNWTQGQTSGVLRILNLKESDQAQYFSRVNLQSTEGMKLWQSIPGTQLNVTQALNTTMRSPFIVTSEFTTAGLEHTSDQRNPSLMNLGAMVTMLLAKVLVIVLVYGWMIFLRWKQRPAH
# Chain of 6RG (Lolium perenne) (chain, as listed by the source): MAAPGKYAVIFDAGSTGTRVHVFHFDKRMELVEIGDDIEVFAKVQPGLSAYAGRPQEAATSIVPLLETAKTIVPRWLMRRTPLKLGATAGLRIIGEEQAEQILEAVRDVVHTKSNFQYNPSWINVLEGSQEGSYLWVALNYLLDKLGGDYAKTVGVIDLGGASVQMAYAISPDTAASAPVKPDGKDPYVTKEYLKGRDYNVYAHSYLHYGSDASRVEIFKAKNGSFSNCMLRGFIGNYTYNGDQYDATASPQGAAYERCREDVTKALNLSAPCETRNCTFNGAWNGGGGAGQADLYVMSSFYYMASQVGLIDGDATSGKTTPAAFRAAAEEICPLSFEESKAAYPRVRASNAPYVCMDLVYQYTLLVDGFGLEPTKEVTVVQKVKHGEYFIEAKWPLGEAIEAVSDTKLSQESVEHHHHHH
substance,measurement,setting,value
"Aggrecan (Rattus norvegicus), NP_071526",glycan array binding signal (z-score),[1],1.14
same,glycan array binding signal (z-score),Man(b1-4)GlcNAc,-0.071
same,glycan array binding signal (z-score),[2],-0.071
"6RG (Lolium perenne), B9U140",glycan array binding signal (z-score),[3],-0.266
same,glycan array binding signal (z-score),[4],-0.359
6RG (Lolium perenne),glycan array binding signal (z-score),[5],-0.326
"C3b (Homo sapiens), P01024",glycan array binding signal (z-score),[6],-0.764
same,glycan array binding signal (z-score),[7],-0.754
Avaren (Actinomycete K97),glycan array binding signal (z-score),[3],3.5
same,glycan array binding signal (z-score),[8],1.08
same,glycan array binding signal (z-score),[9],13.4
same,glycan array binding signal (z-score),[6],6.02
same,glycan array binding signal (z-score),[1],-0.014
same,glycan array binding signal (z-score),[4],-0.113
same,glycan array binding signal (z-score),Man(a1-3)[Man(a1-6)]Man,-0.106
same,glycan array binding signal (z-score),[10],-0.124
same,glycan array binding signal (z-score),[11],-0.128
MpAFP RI GFP (Marinomonas primoryensis),glycan array binding signal (z-score),[12],-0.323
"HARE (Homo sapiens), Q8WWQ8",glycan array binding signal (z-score),[13],2.39
CHT (Homo sapiens),glycan array binding signal (z-score),"Man(a1-3)[Man(a1-6)]Man; mutation: D138V, E140I",-0.149
"wLAT-1A (Homo sapiens), Q01650",glycan array binding signal (z-score),Man(a1-6)Man,0.732
same,glycan array binding signal (z-score),Man(b1-4)GlcNAc,0.584
"PILRb (Mus musculus), Q2YSF2",glycan array binding signal (z-score),Man(b1-4)GlcNAc,-0.166
"Siglec-8 (Homo sapiens), Q9NYZ4",glycan array binding signal (z-score),[3],-0.204
same,glycan array binding signal (z-score),[14],0.131
same,glycan array binding signal (z-score),[14]; mutation: R125K,-0.227
same,glycan array binding signal (z-score),[15],-0.07
same,glycan array binding signal (z-score),[7]; mutation: R125K,4.65
same,glycan array binding signal (z-score),[16],1.23
"Neurocan (Homo sapiens), O14594",glycan array binding signal (z-score),[3],-0.053
same,glycan array binding signal (z-score),[14],-0.722
same,glycan array binding signal (z-score),[17],0.009
